The source of these data is PubChem BioAssay AID686978 (National Center for Advancing Translational Sciences (NCATS), 2013).

Molecules are shown by their SMILES. Screen size: about 420,000 compounds; about 64,000 (15%) were called active. Another 27% or so got no clear call; they are omitted. Only a sample is shown. Values without a mark were called inactive. The call rests on the fitted dose curve; in most records, active means well fitted inhibition curve with a large enough effect; inconclusive means small, poorly fitted or top-dose-only effect; inactive means flat fitted curve, though single readings scatter.
On the % scale 0 is the no-effect control and ±100 the full control effect; potency means the concentration at half of the fitted maximal effect.

The test can be described thus: qHTS for Inhibitors of human tyrosyl-DNA phosphodiesterase 1 (TDP1): qHTS in cells in absence of CPT. Further: nearly all actives have a fitted effect of over 55% in size. To be noted: DT40 Tdp1-/- hTDP1 cells, no CPT, ATP luminescence, 48 h; activity change, negative = growth inhibition: at 46.2 µM (top of the series). In outline: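 Chicken DT40 Tdp1-/- cells stably complemented with human TDP1 were seeded at 400 cells/well with DMSO in place of 20 nM camptothecin. After compound pinning, cells grew at least 48 hr at 37 °C; viability read by CellTiter-Glo luminescence.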
On the technique in general: qHTS replaces the single test concentration by a dilution series.
For the molecule `CCc1nn(CCCC(=O)NC(C)c2ccccc2)c(=O)c2cc3occc3n12` (centres undefined), the “activity change, negative = growth inhibition” value was 8.18%.

Take `COc1cccc(-n2c(Cc3cc(=O)[nH]c(=O)[nH]3)nnc2SCC(=O)Nc2ccccc2)c1`: the “activity change, negative = growth inhibition” value is 0.566%.

Consider `Fc1cccc(Cl)c1CSc1ccc(-c2ccco2)nn1`, for which the “activity change, negative = growth inhibition” value was -19.1%.

As for `CCOC(=O)COc1cc(O)c2c(=O)cc(-c3ccccc3)oc2c1`, the “activity change, negative = growth inhibition” value is -1.32%.

Consider `CN(CCc1cn[nH]c1)C(=O)CC1C(=O)NCCN1Cc1cccc(Oc2ccccc2)c1` (centres undefined), for which the “activity change, negative = growth inhibition” value is -12.5%.

Consider `CC1=NN(C(N)=S)C(=O)C1N=Nc1cc(Cl)ccc1Cl` (centres undefined), for which the Potency is 3.66 µM (active).

With `Cc1noc(C)c1C(=O)N1CCC1(C)C(=O)NS(=O)(=O)c1ccc(C#N)cc1` (centres undefined), the “activity change, negative = growth inhibition” value was 10.2%.

As for `Cc1cc(NC(=O)CSc2nc(=O)cc(N)n2-c2ccc(F)cc2)no1`, the “activity change, negative = growth inhibition” value is 9.07%.

On to `COc1ccc(CCNC(=O)COc2cc(C)cc3oc(=O)c(C)c(C)c23)cc1OC`, for which the Potency result was “inactive”.

As to `COc1ccc(S(=O)(=O)N2CCN(CC(=O)N3c4ccccc4CC3C)CC2)cc1OC` (centres undefined), the “activity change, negative = growth inhibition” value was -5.83%.

In the case of `O=C(Nc1ccccc1F)c1ccccc1-c1ccccc1`, the “activity change, negative = growth inhibition” value was -13.5%.

On to `CC(C)C(=O)Nc1nnc(SCC(=O)N2C(C)CCCC2C)s1` (centres undefined), for which the “activity change, negative = growth inhibition” value is -20.3%.

On to `O=C(c1ccccc1)N1CCN(c2cc(-c3ccccc3)nc3cc(-c4cccc(Cl)c4)nn23)CC1`, for which the Potency is 14.6 µM (active).

For `COc1ccc(S(=O)(=O)NCC(c2ccc(N(C)C)cc2)N2CCc3ccccc32)cc1OC` (centres undefined), the “activity change, negative = growth inhibition” value is -27.6%.

As to `O=c1c(-c2ccc(Cl)cc2)[n+]([O-])c2ccccc2n1OCc1nc2ccccc2[nH]1`, the “activity change, negative = growth inhibition” value is -28.2%.

As for `O=C(NC1CCCC1)C1CC(=O)N(c2ccc(F)cc2)C1` (centres undefined), the “activity change, negative = growth inhibition” value was -12.7%.

As to `CS(=O)(=O)N1CCC2(CCN(c3ccncc3)CC2)CC1`, the “activity change, negative = growth inhibition” value was -21.5%.

Consider `CCC(Sc1nnc(-c2ccc(OC)cc2)c(-c2ccc(OC)cc2)n1)C(=O)NC1CCCCC1` (centres undefined), for which the Potency was 13 µM (active).

As to `CC1CCN(C(=O)CCc2nnc3ccc(NCc4ccco4)nn23)CC1`, the “activity change, negative = growth inhibition” value was -6.36%.

With `O=C1c2ccccc2C(=O)N1CCOc1ccc(F)cc1`, the “activity change, negative = growth inhibition” value was -5.19%.

Turning to `CCc1cccc2c(=O)c(C(=O)NCCCOC)c[nH]c12`, the “activity change, negative = growth inhibition” value was -8.95%.

Turning to `CSCCC(NC(=O)c1ccc(=O)n(C)n1)c1nc2ccccc2[nH]1` (centres undefined), the “activity change, negative = growth inhibition” value is -21.1%.

For `Cc1cnc(CN(C)C(=O)CC2C(=O)NCCN2Cc2cccc(F)c2F)[nH]1` (centres undefined), the “activity change, negative = growth inhibition” value was -2.17%.

For `COc1cc2c(cc1OC)C(c1ccc(C)o1)CC(=O)N2` (centres undefined), the “activity change, negative = growth inhibition” value was -4.53%.

In the case of `CC(=O)Nc1ccc(S(=O)(=O)Nc2nccc(/C=C/c3ccccc3F)n2)cc1`, the “activity change, negative = growth inhibition” value was 1.13%.

For the molecule `O=C1c2ccccc2C(O)N1Cc1ccccc1` (centres undefined), the “activity change, negative = growth inhibition” value was 11.4%.

As to `O=c1c2ccccc2nc2n1C1(CCCCC1)Cc1ccccc1-2`, the Potency was 16.4 µM (active).

As to `CS(=O)(=O)N(Cc1nc2sc3c(c2c(=O)[nH]1)CCCC3)C1CCCCC1`, the Potency is 23.1 µM (active).

In the case of `O=C(NCCCN1CCOCC1)c1cc(-c2cccc(O)c2)on1`, the “activity change, negative = growth inhibition” value was -18.6%.

`COc1cccc2c1C(=O)c1c(O)c3c(c(O)c1C2=O)CC(O)(C(C)=NNC(=O)c1ccc(Cl)c(Cl)c1)CC3OC1CC(N)C(O)C(C)O1` (centres undefined): the Potency was 0.164 µM (active).

In the case of `COC(=O)c1ccc2c(c1)S(=O)(=O)NC2C` (centres undefined), the “activity change, negative = growth inhibition” value is 4.44%.

As for `COc1ccc(S(=O)(=O)NC(C)C(=O)Nc2cccc([N+](=O)[O-])c2)cc1` (centres undefined), the “activity change, negative = growth inhibition” value is -25.6%.

Regarding `CCN(c1ccccc1)S(=O)(=O)c1ccc2[nH]c(=O)[nH]c2c1`, the “activity change, negative = growth inhibition” value was -5.25%.

In the case of `O=C(COC(=O)c1ccc(F)cc1)Nc1nc2ccc([N+](=O)[O-])cc2s1`, the “activity change, negative = growth inhibition” value is -18.2%.

Regarding `CSc1nc2nc3c(c(=O)n2[nH]1)CCC3`, the “activity change, negative = growth inhibition” value was -9.07%.

With `COc1cccc(NC(=O)CN(C)CC(=O)Nc2ccc3c(c2)CCC3)c1`, the “activity change, negative = growth inhibition” value is -4%.

On to `O=C(CNC(=O)c1ccco1)OCC(=O)c1ccccc1`, for which the “activity change, negative = growth inhibition” value was -5.78%.

Regarding `O=C1c2cccc3c([N+](=O)[O-])ccc(c23)C(=O)N1CC1CCCO1` (centres undefined), the Potency is 5.8 µM (active).

As to `Cc1ccnc2nc(C(=O)Nc3nnc(-c4ccccc4)o3)nn12`, the “activity change, negative = growth inhibition” value was 4.64%.

`CCCC(=O)Nc1ccc2c(c1)nc(CCNC(=O)c1ccco1)n2C`: the “activity change, negative = growth inhibition” value was -9.29%.

As for `C=C1c2cc(CC)ccc2NC(=O)N1c1ccc(C)cc1`, the “activity change, negative = growth inhibition” value is -12.5%.

In the case of `O=C(C1CCCO1)N1CCC(c2nc3ccccc3[nH]2)CC1` (centres undefined), the “activity change, negative = growth inhibition” value was -4.09%.

Turning to `Cn1c(SCC(=O)NC2CCCCC2)nnc1-c1ccc(N)cc1`, the “activity change, negative = growth inhibition” value was 2.92%.

Regarding `Cc1ccc(S(=O)(=O)N2[C@@H](c3cccc4ccccc34)C(C(=O)O)=C[C@H]2C(C)(C)C)cc1`, the “activity change, negative = growth inhibition” value was 5.31%.

In the case of `Cn1c(SCC(=O)N2CCCC2)nnc1-c1cccs1`, the “activity change, negative = growth inhibition” value was -2.82%.

Regarding `O=C(NC1CCCCC1)C1CCC(CNS(=O)(=O)c2ccccc2)CC1` (centres undefined), the “activity change, negative = growth inhibition” value was 1.01%.

With `COc1ccc(CNC(=O)c2cc3c(=O)[nH]c4ccc(C)cc4c3s2)c(OC)c1`, the Potency is 20.6 µM (active).

As for `COC(=O)c1cc(NC(=O)CC2C(=O)NCCN2C(=O)c2ccc(F)cc2)cc(C(=O)OC)c1` (centres undefined), the “activity change, negative = growth inhibition” value was 0.411%.

On to `COc1ccc(CC(=O)NCc2nnc(SCC(=O)Nc3nccs3)n2C)cc1`, for which the “activity change, negative = growth inhibition” value was 14.7%.

Consider `CCCc1nc2c(c(=O)c3ccccc3n2C)c(=O)n1C1CCCCCC1`, for which the Potency is 16.4 µM (active).

On to `CS(=O)(=O)N1CCN(C(=O)CSc2ccccc2)CC1`, for which the “activity change, negative = growth inhibition” value is -5.6%.

In the case of `O=C(c1ccc(Br)o1)N(c1ccccn1)C1CCCCC1`, the Potency was 23.1 µM (active).

Consider `CS(=O)(=O)N1CCN(C(=O)Cc2ccccc2)CC1`, for which the “activity change, negative = growth inhibition” value was -5.14%.

Consider `COc1ccc(C)cc1S(=O)(=O)N(CC(=O)Nc1cccc([N+](=O)[O-])c1)c1ccc(C)cc1`, for which the Potency is 13 µM (active).
